Compound activity (PubChem BioAssay)
Shown are actives, neighbours in structure and some others; about 7.3% of the full set was active somewhere.
SMN2 splice up = SMN2 splice variant enhancement; HEK293 SMN2-luciferase splicing reporter, luminescence, 30-36 h; Potency, µM (doses to about 46.1 µM), inactives show top-dose activity change, positive = activation, most hits filed as activators; 210,000 compounds, 2.8% hits; further: % of control where 0% means no effect; nearly all actives have a fitted effect of over 55% in size
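HEK293 cells carry an SMN2 […]–luciferase reporter in which exon 7 inclusion puts luciferase in frame. Cells were plated 10-12 h before compound addition, then incubated 30-36 h at 37C. ONE-Glo luminescence was read; sodium butyrate at 4.5 mM final served as control.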
p53 reactivator = restores transcriptional activity of mutant p53. H1299 p53-A138V BP100-luciferase reporter, luminescence, 24 h. Potency, µM (highest dose often 92.2 µM), for inactives: at the highest dose activity change, positive = activation, actives largely listed as activators. 320,000 compounds, 0.063% hits; further: % of control where 0% means no effect; nearly all actives have a fitted effect of over 45% in size
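H1299 (p53-null), stable ts p53-A138V + BP100-Luc; 1000 cells/well, Opti-MEM/10% FBS; cpd 4 pt, 1:5; 24 h, 37 deg C, 5% CO2; detection reagent 10 min RT; luminescence.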
Rab9 prom act = Rab9 promoter activation. Huh7 Rab9 promoter-luciferase reporter, luminescence, 24 h. Potency, µM (top dose mostly 9.22 µM), inactives show at the top dose activation, negative = inhibition, actives largely listed as activators. 320,000 compounds, 2.8% hits. AID 485297; further: % of control where 0% means no effect; nearly all actives have a fitted effect of over 60% in size
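Cells were plated at 1500 per well in reduced-serum medium with 10% FBS and left 2 h. Compound in DMSO was then added for 24 h at 37 °C. Reporter signal was read by luminescence after 10 min with luciferase detection reagent.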
NPC1 prom act = activates the NPC1 promoter. Huh7 NPC1 promoter luciferase reporter, 24 h. 320,000 compounds, 2.4% hits. Potency, µM (top dose mostly 9.22 µM), for the others: top-dose activation, most hits filed as activators; further: % of control where 0% means no effect; nearly all actives have a fitted effect of over 60% in size
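In 1536-well qHTS, Huh7 cells harboring an NPC1 promoter–luciferase construct received compound for 24 h; activation was quantified by luminescence following luciferase reagent addition.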
FLuc counter = firefly luciferase modulation, counter-screen for miR-21 project. P08659. Potency, µM (highest dose often 57.5 µM), without a hit: at the top dose activity change, negative = inhibition, most hits filed as inhibitors. 360,000 compounds, 6.9% hits. purified FLuc, Km substrates, luminescence inhibition. AID 588342;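 further: plate controls were vehicle for no effect and reference inhibitor for full effect; nearly all actives have a fitted effect of over 55% in size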
Target sequence (P08659 whole entry, looked up): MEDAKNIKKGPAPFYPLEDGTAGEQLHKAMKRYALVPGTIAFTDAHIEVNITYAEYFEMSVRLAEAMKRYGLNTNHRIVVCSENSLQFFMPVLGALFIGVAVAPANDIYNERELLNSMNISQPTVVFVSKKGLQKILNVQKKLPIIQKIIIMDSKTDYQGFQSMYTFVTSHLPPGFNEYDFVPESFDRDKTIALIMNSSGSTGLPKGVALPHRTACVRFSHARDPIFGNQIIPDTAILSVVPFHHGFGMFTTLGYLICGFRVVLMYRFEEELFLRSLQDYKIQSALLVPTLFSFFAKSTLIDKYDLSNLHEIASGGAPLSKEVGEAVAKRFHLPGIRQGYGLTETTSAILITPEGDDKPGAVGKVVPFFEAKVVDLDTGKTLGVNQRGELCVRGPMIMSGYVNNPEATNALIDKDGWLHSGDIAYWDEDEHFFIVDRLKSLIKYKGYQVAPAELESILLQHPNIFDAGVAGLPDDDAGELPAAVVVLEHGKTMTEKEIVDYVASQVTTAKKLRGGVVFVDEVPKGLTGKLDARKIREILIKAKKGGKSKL
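Biochemical qHTS of compounds, final roughly 60 µM downward over six points, against 10 nM purified firefly luciferase using Km concentrations of substrates (10 uM D-luciferin, 10 uM ATP) in Tris acetate pH 7.5 buffer; luminescence output.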
ELG1 genotoxic = inducers of genotoxicity in HEK293T ELG1-luciferase cells | HEK293T ELG1-luciferase reporter, luminescence, 16 h | 330,000 compounds, 1.3% hits | Potency, µM (titrated, usually from 46 µM), for inactives: at the top dose activity change, positive = activation, actives largely listed as activators; further: % of control where 0% means no effect; nearly all actives have a fitted effect of over 60% in size
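DMSO vehicle served as control against compound-treated ELG1-luciferase HEK293T cells; exposure lasted 16 hr at 37 °C and 5% CO2, followed by ONE-Glo luminescence detection after 30 min.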
Active calls of the source: *; [ ] = remark or other dose. The call rests on the fitted dose curve; in most records, active means well fitted curve in the direction sought with a large enough effect; inconclusive means small, poorly fitted or top-dose-only effect, or another doubt; inactive means no such curve, though single readings can be large; an effect the other way counts as inactive or inconclusive. Potency means the concentration at half of the fitted maximal effect.

For CC1=CC2=NC(=O)/C(=C\c3cc(C)n(-c4ccccc4)c3C)C(=N)N2O1 the results were SMN2 splice up 2%[1.84 µM], p53 reactivator -9%, Rab9 prom act 0%, NPC1 prom act 1%, FLuc counter 5.4µM* and ELG1 genotoxic -2%.
For COc1cccc2cc(CC(=O)c3cc(C)ccc3C)c(=O)oc12 the results were p53 reactivator 12%, Rab9 prom act 23%, NPC1 prom act 25%, FLuc counter 15µM* and ELG1 genotoxic -3%.
COc1cccc(Nc2nn3c(=O)c4ccccc4nc3s2)c1 was read as p53 reactivator 16%, Rab9 prom act -6%, NPC1 prom act inconclusive, FLuc counter inconclusive and ELG1 genotoxic 13%.
Screening CSCc1ccc(C(=O)Nc2cccc(C)c2C)cc1 returned SMN2 splice up 20µM*, p53 reactivator inconclusive, Rab9 prom act inconclusive, NPC1 prom act inconclusive, FLuc counter 12µM* and ELG1 genotoxic inconclusive.
Screening COc1ccc(/C=C2\Oc3cc(OCC(=O)N4CCC[C@H]4C(=O)O)ccc3C2=O)c(OC)c1 returned p53 reactivator 13%, Rab9 prom act -2%, NPC1 prom act 0%, FLuc counter 12µM* and ELG1 genotoxic -2%.
`CCN1CCN(c2ccc(N3CCN(S(=O)(=O)c4ccc(C)c([N+](=O)[O-])c4)CC3)nn2)CC1` gave p53 reactivator -1%, Rab9 prom act -1%, NPC1 prom act 0%, FLuc counter -1% and ELG1 genotoxic -2%.
`O=S(=O)(c1ccc2ccccc2c1)N1CCC(c2nc(-c3ccncc3)no2)CC1` gave SMN2 splice up -78%, p53 reactivator -7%, Rab9 prom act -21%, NPC1 prom act -17%, FLuc counter 0% and ELG1 genotoxic 0%.
`CN(C)c1ccc(NC(=O)c2ccc([N+](=O)[O-])cc2Cl)cc1` gave SMN2 splice up 10µM*, p53 reactivator inconclusive, Rab9 prom act 3.2µM*, NPC1 prom act 2.5µM*, FLuc counter 4.3µM* and ELG1 genotoxic inconclusive.
Screening Cc1ccc(-n2ncc3c(N4CCC(Cc5ccccc5)CC4)ncnc32)cc1 returned FLuc counter -13%.
For CCOC(=O)C1(Cc2ccccc2)CCCN(C(=O)c2cnn(CC)c2)C1 (stereo not drawn) the results were p53 reactivator inconclusive, Rab9 prom act 4µM*, NPC1 prom act inconclusive, FLuc counter 15µM* and ELG1 genotoxic inconclusive.
O=C(Nc1ccc(Cl)cn1)c1ccccc1F was read as SMN2 splice up 16µM* and FLuc counter 4.3µM*.
`Cc1ccc2c(c1)sc[n+]2Cc1ccccc1` gave SMN2 splice up 11%, p53 reactivator 29%, Rab9 prom act 4%, NPC1 prom act 26%, FLuc counter 5.4µM* and ELG1 genotoxic inconclusive.
For Fc1ccccc1-c1nc(-c2ccccc2)no1 the results were SMN2 splice up 11µM*, p53 reactivator inconclusive, Rab9 prom act 2.8µM*, NPC1 prom act 3.5µM*, FLuc counter 0.6µM* and ELG1 genotoxic inconclusive.
Screening Cc1ccc(CC(=O)Nc2ncc([N+](=O)[O-])s2)cc1 returned SMN2 splice up 13µM*, p53 reactivator 7%, Rab9 prom act inconclusive, NPC1 prom act inconclusive, FLuc counter 15µM* and ELG1 genotoxic 18%.
For CC(=O)Oc1ccc(Cl)cc1/C=C/c1ccc2ccccc2n1 the results were SMN2 splice up 14µM*, Rab9 prom act inconclusive, NPC1 prom act 3.2µM*, FLuc counter 5.4µM* and ELG1 genotoxic 23%.
Cc1ccccc1NC(=S)c1nc2ccccc2[nH]1 was read as SMN2 splice up 29%, p53 reactivator inconclusive, Rab9 prom act 27%, NPC1 prom act 25%, FLuc counter 11µM* and ELG1 genotoxic 7%.
Screening CCC(C)(C)C1CCc2[nH]nc(C(=O)NC3CCCC3)c2C1 (stereo not drawn) returned p53 reactivator 6%, Rab9 prom act 17%, NPC1 prom act 12%, FLuc counter -14% and ELG1 genotoxic -4%.
`CCNC(=O)c1c(C)oc2ncn(C)c(=O)c12` gave FLuc counter -6%.
For Cc1c(NC(=O)CSc2nnc3c4ccccc4n(CCc4ccccc4)c3n2)c(=O)n(-c2ccccc2)n1C the results were SMN2 splice up 3.2µM*, p53 reactivator 0%, Rab9 prom act 13%, NPC1 prom act -5%, FLuc counter 6% and ELG1 genotoxic -12%.
Screening COc1ccccc1CN1CCN(C2CCN(C(=O)Nc3ccccc3)CC2)C(=O)C1=O returned FLuc counter 0%.
For Cc1ccc(CSc2nnc(C)c(=O)[nH]2)cc1 the results were SMN2 splice up -6%, p53 reactivator 11%, Rab9 prom act -2%, NPC1 prom act -8%, FLuc counter 17µM* and ELG1 genotoxic 11%.
`O=C(Nn1c(O)c(C=C2N=c3ccccc3=N2)sc1=S)c1ccc(Cl)cc1` gave SMN2 splice up 25%, p53 reactivator 3%, Rab9 prom act -3%, NPC1 prom act 1%, FLuc counter inconclusive and ELG1 genotoxic 8%.
For COc1cccc(/C=C2\SC(=O)N(CCC(=O)N3CCCCC3CCO)C2=O)c1 (stereo not drawn) the results were p53 reactivator -6%, Rab9 prom act 0%, NPC1 prom act -5%, FLuc counter -16% and ELG1 genotoxic -3%.
O=C(O)/C=C/c1ccc2ccccc2n1 was read as SMN2 splice up -11%, p53 reactivator inconclusive, Rab9 prom act 1%, NPC1 prom act -1%, FLuc counter 2% and ELG1 genotoxic -1%.
O=C(Cn1nc(C(F)(F)F)c2c1CCCC2)Nc1ccc(Br)cc1 was read as FLuc counter -10%.
Screening CCc1cc(C(=O)N(C)CC(=O)N(CC(C)C)c2c(N)n(CC(C)C)c(=O)[nH]c2=O)sc1C returned p53 reactivator 16%, Rab9 prom act 14%, NPC1 prom act 0%, FLuc counter 1% and ELG1 genotoxic 0%.
For N[C@@]1(C(=O)O)CN[C@@H](C(=O)O)C1 the results were SMN2 splice up -7%.
`Cc1ccc(-c2nnc(N(C)C(=O)c3cccnc3)s2)cc1` gave SMN2 splice up 27%, p53 reactivator 8%, Rab9 prom act 3.5µM*, NPC1 prom act 3.2µM*, FLuc counter 8.5µM* and ELG1 genotoxic 17%.
CSc1ncccc1C(=O)OCC(=O)c1ccccc1Br was read as SMN2 splice up -6%, p53 reactivator 8%, Rab9 prom act -2%, NPC1 prom act 1%, FLuc counter 8.5µM* and ELG1 genotoxic 10%.
CCOC(=O)c1cccc(NC(=O)CSc2ncc3c(n2)-c2ccc(Cl)cc2N(Cc2ccccc2)S3(=O)=O)c1 was read as FLuc counter -7%.
Screening N#C/C(=C/c1cccs1)c1nc2ccccc2[nH]1 returned SMN2 splice up inconclusive, p53 reactivator inconclusive, Rab9 prom act 2.8µM*, NPC1 prom act inconclusive, FLuc counter inconclusive and ELG1 genotoxic inconclusive.
Screening COc1ccccc1CNC(=O)c1ccc2c(c1)nc(C)n2-c1cccc(C)c1 returned FLuc counter -14%.
